Tau fluor cs: counter-screen for tau fibril formation inhibitors. tau K18 P301L Alexa594 fluorescence, heparin fibrillization. Potency, µM (titrated, usually from 57.7 µM), for the others: at the top dose activity change, negative = decrease. 0.93% of 280,000 active; also: nearly all actives have a fitted effect of over 55% in size
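Human K18 P301L tau (15 uM unlabeled plus 0.24 uM Alexa 594-labeled, final) in 100 mM sodium acetate pH 7 was mixed with compound and 20 uM heparin and incubated 6 hr at 37 C.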
Tau fibril FP: inhibitors of human tau fibril formation; K18 P301L tau heparin fibrillization, Alexa594 FP, 6 h; AID 1468; P10636; 0.39% of 280,000 active; Potency, µM (doses to about 57.7 µM), without a hit: at the top dose activity, negative = inhibition, usual class: inhibitors; also: nearly all actives have a fitted effect of over 55% in size
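K18 P301L tau (15 uM unlabeled/0.24 uM Alexa 594-labeled, final) + compound + heparin 20 uM final; 100 mM NaOAc pH 7; 6 hr 37 C; ThT 30 uM final added, 1 hr RT; FP ex 555/em 632 nm.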
Tau ThT inhib: tau fibrillization inhibition (ThT binding); P10636; recombinant tau K18 P301L, heparin-induced fibrillization, ThT fluorescence; Potency, µM (doses to about 57.4 µM), for inactives: top-dose activity, negative = inhibition, hits mostly inhibitors; 2.1% of 270,000 active; AID 1460; also: nearly all actives have a fitted effect of over 55% in size
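Fibril formation assay: tau K18 P301L at 15 uM with trace Alexa 594 label, heparin inducer 20 uM, pH 7 sodium acetate buffer, 37 C for 6 hr; endpoint ThT signal.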
Gal4-VP16 FLuc: inhibits Gal4-VP16 luciferase reporter, ROR gamma counter-screen; Drosophila S2 Gal4-VP16 UAS-luciferase, luminescence, 20 h; Potency, µM (doses to about 53.6 µM), without a hit: at the top dose activity, negative = inhibition, most hits filed as inhibitors; 3.5% of 310,000 active;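 also: Gal4-VP16 expression switched on by copper sulfate through the metallothionein promoter; nearly all actives have a fitted effect of over 50% in size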
RORgamma inh: blocks mouse ROR gamma transcriptional activity; P51450; Drosophila S2 Gal4-RORgamma UAS-luciferase reporter, 20 h; Potency, µM (series often up to 53.6 µM), inactives show top-dose activity change, negative = inhibition, hits mostly inhibitors; 5.4% of 310,000 active; also: nearly all actives have a fitted effect of over 60% in size
Target sequence (P51450 whole entry, looked up, the tested form may be a part): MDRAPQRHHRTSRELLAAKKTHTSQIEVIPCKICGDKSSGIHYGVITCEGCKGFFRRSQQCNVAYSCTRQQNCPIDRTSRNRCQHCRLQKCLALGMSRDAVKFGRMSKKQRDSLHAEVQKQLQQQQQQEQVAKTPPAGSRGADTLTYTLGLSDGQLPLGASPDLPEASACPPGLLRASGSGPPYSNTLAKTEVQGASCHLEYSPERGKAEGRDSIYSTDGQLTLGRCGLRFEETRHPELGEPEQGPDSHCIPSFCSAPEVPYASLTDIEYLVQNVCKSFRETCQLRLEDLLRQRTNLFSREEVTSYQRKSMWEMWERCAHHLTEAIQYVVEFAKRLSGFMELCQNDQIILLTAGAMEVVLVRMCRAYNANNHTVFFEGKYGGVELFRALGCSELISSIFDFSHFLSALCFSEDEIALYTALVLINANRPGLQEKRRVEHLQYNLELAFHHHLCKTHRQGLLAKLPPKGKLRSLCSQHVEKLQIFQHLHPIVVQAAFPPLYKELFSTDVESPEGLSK
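Compounds are pin-transferred onto Drosophila Schneider cells expressing a copper-inducible Gal4–ROR gamma transactivation domain fusion. After 1 hr, copper sulfate is added to 700 uM final; luciferase is read 20 hr later.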
An asterisk follows results filed as active; ? = inconclusive; nt = no result shown; ! = not active in a repeat; [ ] = dose if it differs, or a comment. Only some compounds are listed: those with a hit (about 7.3% of all), similar ones and a draw of the others. Calls follow the shape of the dose curve; as a rule, active = well fitted curve in the direction sought with a large enough effect; inconclusive = small, poorly fitted or top-dose-only effect, or another doubt; inactive = no such curve, though single readings can be large; an effect the other way counts as inactive or inconclusive. % is scaled to controls: 0 for no effect and ±100 for the full control effect; potency is read from the fitted curve at half-maximal effect.

SMILES	Tau fluor cs	Tau fibril FP	Tau ThT inhib	Gal4-VP16 FLuc	RORgamma inh
O=C(Nc1cccnc1)c1ccccc1NS(=O)(=O)c1ccc(F)cc1	-8.4%	-1.8%	-5.5%	-2.2%	?
CN(C)c1ccc(C(CNS(=O)(=O)c2ccc(F)cc2)c2c[nH]c3ccccc23)cc1 (configuration not stated)	11.2µM*[quencher]	12.4%	-11.5%	-0.6%	?
Cc1ccc(-c2sc(C(=O)NN)c(C)c2C#N)cc1	-27.0%	1.1%	-18.0%	7.08µM*	4.47µM*
O=C(O)C1CCN(S(=O)(=O)c2ccc(N3CCC(O)CC3)c([N+](=O)[O-])c2)CC1	nt	nt	nt	-2.0%	7.8%
Cc1ccc(N2CCN(/N=C/c3ccncc3)CC2)cc1	-14.1%	4.7%	?	14.1µM*	-2.7%
O=C1c2ccccc2-c2nc3ccccc3nc21	?	?	20µM*	-4.6%	-6.3%
C/C(=N\NC(=O)c1ccc(Cl)cc1)c1ccc(N2CCOCC2)cc1	1.7%	-3.1%	?	4.6%	-23.6%
CC(C)=CCC1C(=O)N(c2ccccc2)N(c2ccccc2)C1=O	nt	nt	nt	?	-20.0%[10 µM]
CC(C)(C)N/N=C/c1cc(Cl)cc([N+](=O)[O-])c1O	-8.2%	5.0%	-3.9%	2.3%	-10.1%
CC(=O)Nc1ccc(/C=C2\Sc3ccccc3C2=O)cc1	-9.9%	0.6%	?	1.6%	37.9%
O=c1c2ccccc2nc(/C=C/c2c[nH]c3ccccc23)n1CCO	20µM*[quencher]	?	?	16.7%	41.8%
C=CCn1cccc(/C=C/C(=O)c2ccc(C(C)(C)C)cc2)c1=S	-11.0%	15.8%	20µM*	?	?
S=c1[nH]c2ccccc2o1	-6.8%	-6.8%	-8.1%	-18.5%[10 µM]	28.2µM*
COc1cccc(C(=O)NC2=NCCS2)c1	0.4%	3.3%	-7.7%	?	10µM*
C[C@@]12CCC(=O)C[C@@H]1CC(=O)[C@H]1[C@H]3CCC[C@]3(C)C(=O)C[C@@H]12 (tested in a mixture with another compound)	nt	nt	nt	19.3%[17 µM]	-15.6%[16.9 µM]
CCC(=O)N1CCN(c2ccnc3cc(Cl)ccc23)CC1	-0.2%	-3.8%	nt	1.2%	-7.0%
Cc1ccn2cc(-c3ccc(Br)cc3)nc2c1	-8.9%	0.0%	-16.7%	?	8.91µM*
COc1ccc(-c2csc(-c3[nH]cnc3N)n2)cc1	15.8µM*[quencher]	-1.0%	11.2µM*	-2.4%[10 µM]	2.3%
O=C(O)c1ccccc1N/N=C\c1ccnc2ccccc12	-23.9%	10.7%	5.01µM*	?	5.01µM*
COc1ccc(/C=N/N=C/c2ccc(OC)cc2)cc1	nt	nt	nt	-1.8%	1.9%
O=[N+]([O-])c1ccc(Sc2n[nH]c(-c3ccc(Cl)cc3Cl)n2)nc1	-28.6%	-7.5%	-24.2%	7.08µM*	0.891µM*
CCCCC1=CC2=C(c3ccco3)C(=O)C(C)(OC(=O)c3ccc(OC)cc3)C(=O)C2=CN1Cc1ccc(OC)cc1 (configuration not stated)	0.3%[11.6 µM]	?	14.1µM*!	?	-5.8%
N#C/C(=C(/O)c1ccc([N+](=O)[O-])cc1)c1nc2ccccc2[nH]1	-14.6%	0.5%	nt	18.1%	-15.2%
Cc1cccc(Oc2nc3ccccn3c(=O)c2/C=C(\C#N)c2nc3ccccc3s2)c1C	-17.3%	-18.5%	-4.2%	nt	nt
CC(=O)c1cccc(NC(=O)CC2S/C(=N/N=C/c3cccs3)NC2=O)c1 (configuration not stated)	-9.1%	?	3.2%	-3.1%	?
Cc1ccc2c(c1)c1c3n2CCN=C3CCC1	-15.4%	-0.3%	?	?	11.2µM*
